Our source for the growth inhibition, inhibition and outcome values is PubChem BioAssay.

Assay [1] can be described thus: antimalarial activity against Dd2 strain (AID 2302;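 active = growth inhibition above 50% at the single 2 µM test dose, taken to imply half-maximal potency below 2 µM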;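 note: 0% = DMSO untreated growth and 100% = chloroquine plus artemisinin killed control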). The settings on record: P. falciparum Dd2 in RBCs, LDH growth readout, 72 h; at 2 µM; stronger effect = higher value.
Assay [2] can be described thus: HepG2 cytotoxicity, primary screen, cytotoxicity control for P. falciparum antimalarial project, cell-based, ATP luminescence (AID 2303;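 active = inhibition above 50%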;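 note: 0% = DMSO wells and 100% = digitonin-killed cells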). The settings on record: HepG2 viability, 24-48 h, at 10 µM, stronger effect = higher value.
The target in assay [3] is L-lactate dehydrogenase (Plasmodium falciparum (isolate CDC / Honduras)) (UniProt Q27743). Put plainly: PfLDH activity inhibition – cell lysate, 3D7 strain, counter-screen for P. falciparum growth inhibition project (AID 2304).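 Note: 0% = vehicle and 100% = reference inhibitor.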 The settings on record: P. falciparum 3D7 crude extract, LDH APAD/NBT absorbance; at 2 µM; stronger effect = higher value.
Sequence of L-lactate dehydrogenase (Plasmodium falciparum (isolate CDC / Honduras)) (Q27743 whole entry, looked up): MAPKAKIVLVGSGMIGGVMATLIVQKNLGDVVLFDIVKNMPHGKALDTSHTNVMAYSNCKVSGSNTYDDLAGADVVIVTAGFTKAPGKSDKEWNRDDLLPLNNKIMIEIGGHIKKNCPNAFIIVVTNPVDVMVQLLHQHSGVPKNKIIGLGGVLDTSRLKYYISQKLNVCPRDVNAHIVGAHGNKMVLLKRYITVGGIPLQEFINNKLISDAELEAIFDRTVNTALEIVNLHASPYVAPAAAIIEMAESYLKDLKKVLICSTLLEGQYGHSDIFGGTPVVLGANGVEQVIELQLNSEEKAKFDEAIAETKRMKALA
Assay [4] in a line: inhibition of 3D7 malaria parasite growth – strain 3D7 (AID 2306).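 Note: 0% = DMSO wells and 100% = chloroquine plus artemisinin control wells.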 The settings on record: P. falciparum 3D7 erythrocytic growth, LDH absorbance, 72 h; at 2 µM; stronger effect = higher value.
In assay [5] the target is Calcium-dependent protein kinase 1 (Plasmodium falciparum (isolate 3D7)) (UniProt P62344). The assay is described as follows: PfCDPK1 kinase inhibitors, biochemical, TCAMS library (AID 1159585; cut-off not given, nearly all actives have IC50 up to about 0.98 µM;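 note: inhibitors leave more ATP so luminescence rises with inhibition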). The settings on record: recombinant PfCDPK1, Kinase-Glo ATP depletion luminescence. Background: In Kinase-Glo more light means more ATP remaining.
Sequence of Calcium-dependent protein kinase 1 (Plasmodium falciparum (isolate 3D7)) (P62344 whole entry, looked up): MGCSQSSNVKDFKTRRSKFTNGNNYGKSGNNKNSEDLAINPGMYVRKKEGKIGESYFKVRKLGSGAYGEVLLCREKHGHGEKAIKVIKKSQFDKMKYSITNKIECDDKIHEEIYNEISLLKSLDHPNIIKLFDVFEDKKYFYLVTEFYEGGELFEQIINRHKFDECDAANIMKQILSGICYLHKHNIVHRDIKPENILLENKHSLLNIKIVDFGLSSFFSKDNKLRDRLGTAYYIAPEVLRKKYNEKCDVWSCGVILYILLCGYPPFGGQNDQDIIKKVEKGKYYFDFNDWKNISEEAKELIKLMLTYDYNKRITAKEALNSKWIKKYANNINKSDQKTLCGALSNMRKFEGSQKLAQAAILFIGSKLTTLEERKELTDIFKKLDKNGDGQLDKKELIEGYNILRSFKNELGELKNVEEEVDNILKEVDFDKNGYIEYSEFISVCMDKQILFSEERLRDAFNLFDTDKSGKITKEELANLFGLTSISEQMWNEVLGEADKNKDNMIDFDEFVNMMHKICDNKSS
For assay [6], the target named is Plasmodium falciparum protein kinase 6 (PK6, PF3D7_1337100) (UniProt Q8IDW1). Put plainly: PfPK6 kinase inhibitors, biochemical, TCAMS library (AID 1159586). The settings on record: recombinant PfPK6, Kinase-Glo ATP depletion luminescence.
Sequence of Plasmodium falciparum protein kinase 6 (PK6, PF3D7_1337100) (Q8IDW1 1-305): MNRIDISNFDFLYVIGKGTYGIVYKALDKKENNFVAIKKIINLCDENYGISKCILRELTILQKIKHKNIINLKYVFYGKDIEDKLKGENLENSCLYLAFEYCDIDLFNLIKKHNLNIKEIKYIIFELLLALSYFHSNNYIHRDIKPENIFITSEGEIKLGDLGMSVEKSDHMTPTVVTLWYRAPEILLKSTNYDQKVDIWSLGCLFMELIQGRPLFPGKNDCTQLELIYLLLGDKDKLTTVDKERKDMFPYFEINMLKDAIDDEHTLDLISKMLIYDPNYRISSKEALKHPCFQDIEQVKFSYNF
The target in assay [7] is Protein kinase 7 (PK7), Plasmodium falciparum 3D7 (PF3D7_0213400) (UniProt Q7YTF7). The assay is described as follows: inhibition of Plasmodium PK7 catalytic activity – biochemical, TCAMS antimalarial set, Kinase-Glo luminescence (AID 1159587). The settings on record: recombinant PfPK7, Kinase-Glo ATP depletion luminescence.
Sequence of Protein kinase 7 (PK7), Plasmodium falciparum 3D7 (PF3D7_0213400) (Q7YTF7 1-343): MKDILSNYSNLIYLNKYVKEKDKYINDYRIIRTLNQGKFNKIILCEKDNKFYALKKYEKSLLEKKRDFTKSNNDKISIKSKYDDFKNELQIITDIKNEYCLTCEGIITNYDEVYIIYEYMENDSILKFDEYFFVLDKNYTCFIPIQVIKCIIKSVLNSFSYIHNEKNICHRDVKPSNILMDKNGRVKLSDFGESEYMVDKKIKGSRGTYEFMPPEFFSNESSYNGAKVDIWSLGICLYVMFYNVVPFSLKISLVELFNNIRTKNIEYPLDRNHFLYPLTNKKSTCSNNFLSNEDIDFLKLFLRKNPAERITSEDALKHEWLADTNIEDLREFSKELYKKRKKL
The target in assay [8] is Calcium-dependent protein kinase 4 (Plasmodium falciparum (isolate 3D7)) (UniProt Q8IBS5). Put plainly: PfCDPK4 kinase inhibitors, biochemical, TCAMS library (AID 1159588; cut-off not given, nearly all actives have IC50 up to about 0.91 µM). The settings on record: recombinant PfCDPK4, Kinase-Glo ATP depletion luminescence.
Sequence of Calcium-dependent protein kinase 4 (Plasmodium falciparum (isolate 3D7)) (Q8IBS5 whole entry, looked up): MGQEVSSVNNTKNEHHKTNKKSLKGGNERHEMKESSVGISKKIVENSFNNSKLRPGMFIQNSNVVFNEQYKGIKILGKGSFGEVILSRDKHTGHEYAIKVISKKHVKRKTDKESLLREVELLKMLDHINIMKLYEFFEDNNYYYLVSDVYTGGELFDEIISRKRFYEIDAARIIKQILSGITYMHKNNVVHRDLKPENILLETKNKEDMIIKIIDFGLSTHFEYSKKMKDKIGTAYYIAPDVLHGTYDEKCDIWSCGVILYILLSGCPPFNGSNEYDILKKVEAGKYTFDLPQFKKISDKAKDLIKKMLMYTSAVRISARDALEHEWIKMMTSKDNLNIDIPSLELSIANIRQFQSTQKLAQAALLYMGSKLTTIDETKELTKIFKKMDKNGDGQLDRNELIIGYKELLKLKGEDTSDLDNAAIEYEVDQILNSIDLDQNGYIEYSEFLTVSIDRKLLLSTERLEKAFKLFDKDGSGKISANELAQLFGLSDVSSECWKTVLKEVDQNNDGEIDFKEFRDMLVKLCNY

Values without a mark were called inactive. For some of these results: Results with a measured potency or affinity are listed apart. Activity calls are given as the source filed them. Unless noted, the rule behind the calls is not given here.

As for `CC(C)COc1ccc(Cl)cc1Cc1nc(-c2nc3c(CN4CCN(C)CC4)cccc3[nH]2)cs1`, the values for the growth inhibition in assay [1] and in assay [4] were 30% and 99% (active), respectively. Besides, the inhibition (usually the relative decrease from the control value, in per cent) was 15% in assay [2] and -2% in assay [3]. Besides, the outcome in assay [5], in assay [6], in assay [7] and in assay [8] was inactive.
Turning to `CN(C)c1ccc(-c2csc(C(=O)NCC3CCN(Cc4ccc(C(C)(C)C)cc4)C3)c2)cc1` (stereo not given), the figures for the growth inhibition in assay [1] and in assay [4] were 64% (active) and 97% (active), respectively. Further, the inhibition in assay [2] was 29%; in assay [3], 0%. Further, the result in assay [5], in assay [6], in assay [7] and in assay [8] was inactive.
Turning to `CCCCc1ccc2[nH]cc(C(=O)OCC)c(=O)c2c1`, the growth inhibition was 96% (active) in assay [1] and 95% (active) in assay [4]. The figures for the inhibition in assay [2] and in assay [3] were 3% and 5%, respectively. Further, the result in assay [5], in assay [6], in assay [7] and in assay [8] was inactive.
With `C#CCCC(=O)Nc1cccc(-c2cccc(-c3nc4c(C)cccc4[nH]3)c2)c1`, the growth inhibition was 29% in assay [1] and 97% (active) in assay [4]. Moreover, the inhibition was 30% in assay [2] and -3% in assay [3]. In addition, the outcome in assay [5], in assay [6], in assay [7] and in assay [8] was inactive.
With `CCOC(=O)c1ccc(-c2cnc(N)c(-c3nc4c(C)cccc4[nH]3)c2)cc1`, the growth inhibition in assay [1] was 79% (active); in assay [4], 102% (active). In addition, the inhibition in assay [2] is 43%; in assay [3], -4%. Moreover, the outcome in assay [5], in assay [6], in assay [7] and in assay [8] was inactive.
As for `N#Cc1ccc(N2CCN(Cc3cccc(-c4cccc(-c5nc6ccc(C(F)(F)F)cc6[nH]5)c4)c3)CC2)nc1`, the growth inhibition in assay [1] was 50% (active); in assay [4] it was 99% (active). Further, the inhibition in assay [2] is 15%; in assay [3] it was 6%. Also, the result in assay [5], in assay [6], in assay [7] and in assay [8] was inactive.
Turning to `COc1ccc2nccc([C@@H](O)CN3CCC(NC(=O)c4cc5ccccc5[nH]4)CC3)c2c1`, the results for the growth inhibition in assay [1] and in assay [4] were 55% (active) and 96% (active), respectively. Further, the inhibition in assay [2] is 19%; in assay [3], -3%. The outcome in assay [5], in assay [6], in assay [7] and in assay [8] was inactive.
In the case of `O=C(C=Cc1ccc(Cl)c(Cl)c1)NCCCCCN1CCC(CCCNC(=O)[C@@H]2C[C@H]2c2ccccc2)CC1`, the growth inhibition was 12% in assay [1] and 95% (active) in assay [4]. Further, the inhibition in assay [2] is 45%; in assay [3], -1%. The outcome in assay [5], in assay [6], in assay [7] and in assay [8] was inactive.
Consider `COc1ccc(Cl)cc1-c1nc(C(=O)NCCN2CCCCC2)c(C(C)C)s1`, for which the growth inhibition in assay [1] is 37%; in assay [4], 100% (active). Also, the figures for the inhibition in assay [2] and in assay [3] were 14% and -3%, respectively. Further, the result in assay [5], in assay [6], in assay [7] and in assay [8] was inactive.
With `CCCNCc1ccc(-c2ccc(CN(CCOC)C(=O)c3cnc(C)cn3)cc2)nc1`, the growth inhibition in assay [1] was 14%; in assay [4] it was 81% (active). For the same compound, the inhibition in assay [2] was -3%; in assay [3], -4%. Further, the result in assay [5], in assay [6], in assay [7] and in assay [8] was inactive.
In the case of `COc1cc(C(=O)Nc2cccc(-c3nc4ccccc4[nH]3)c2)cc(OC)c1OC`, the growth inhibition in assay [1] was 41%; in assay [4], 99% (active). Besides, the figures for the inhibition in assay [2] and in assay [3] were 25% and -3%, respectively. For the same compound, the result in assay [5], in assay [6], in assay [7] and in assay [8] was inactive.
As for `CCCC(C)N(Cc1ccc(C(C)(C)C)cc1)C(=O)c1cccc(C#N)c1` (stereo not given), the growth inhibition in assay [1] was 45%; in assay [4], 86% (active). In addition, the inhibition in assay [2] is 14%; in assay [3] it was -9%. In addition, the result in assay [5], in assay [6], in assay [7] and in assay [8] was inactive.
In the case of `CCCCCCN1CCC(NCc2cccc(-n3ccnc3)c2)CC1`, the values for the growth inhibition in assay [1] and in assay [4] were 101% (active) and 103% (active), respectively. In addition, the inhibition in assay [2] is 3%; in assay [3], 5%. Besides, the result in assay [5], in assay [6], in assay [7] and in assay [8] was inactive.
With `O=C(C=Cc1cn(-c2ccccc2)nc1-c1ccccc1)N1CCN(c2ccncc2)CC1`, the growth inhibition is 20% in assay [1] and 90% (active) in assay [4]. Besides, the inhibition was 11% in assay [2] and 2% in assay [3]. The result in assay [5], in assay [6], in assay [7] and in assay [8] was inactive.
Turning to `Oc1c(C(Nc2ccccn2)c2ccc(Cl)cc2Cl)ccc2cccnc12` (stereo not given), the growth inhibition is 60% (active) in assay [1] and 88% (active) in assay [4]. Further, the inhibition in assay [2] was 42%; in assay [3], 1%. For the same compound, the result in assay [5], in assay [6], in assay [7] and in assay [8] was inactive.
Turning to `Fc1cccc(COc2ccc(Nc3ncnc4sc(C#CCNC5CCC5)cc34)cc2Cl)c1`, the growth inhibition is 73% (active) in assay [1] and 100% (active) in assay [4]. Further, the inhibition in assay [2] was 15%; in assay [3], 9%. The result in assay [5], in assay [6], in assay [7] and in assay [8] was inactive.
Turning to `CC(C)(CNCc1cccc(Oc2cccc(C(F)(F)F)c2)c1)c1nc(-c2ccc(Cl)c(O)c2)c(-c2ccnc(N)n2)[nH]1`, the growth inhibition in assay [1] is 98% (active); in assay [4], 99% (active). The inhibition in assay [2] is 23%; in assay [3], 2%. Besides, the result in assay [5], in assay [6], in assay [7] and in assay [8] was inactive.
On to `Cn1nc(-c2ccc(NC(=O)Nc3cc(C(F)(F)F)ccc3F)c(F)c2)c2cnc(NCCCN3CCOCC3)nc21`, for which the growth inhibition in assay [1] was 62% (active); in assay [4], 100% (active). Besides, the inhibition is 31% in assay [2] and 3% in assay [3]. In addition, the outcome in assay [5], in assay [6], in assay [7] and in assay [8] was inactive.
Consider `CC(C)N1CCCN(C(=O)C2CCN(c3ccc(C(=O)N4CCCC4)cn3)CC2)CC1`, for which the growth inhibition was 12% in assay [1] and 86% (active) in assay [4]. The inhibition was 41% in assay [2] and 1% in assay [3]. Also, the result in assay [5], in assay [6], in assay [7] and in assay [8] was inactive.
On to `Cc1cccc2[nH]c(-c3ccc(-c4cccc(NC(=O)Cc5cnc[nH]5)c4)cc3)nc12`, for which the growth inhibition is 21% in assay [1] and 98% (active) in assay [4]. Also, the inhibition in assay [2] is 13%; in assay [3] it was -4%. In addition, the result in assay [5], in assay [6], in assay [7] and in assay [8] was inactive.
